# Measurements: PubChem BioAssay (NCATS)
# Results filed as inconclusive are left out. A call without a number means that no potency is given here. Active and inactive are the calls of the source. Calls come from the whole dose curve; as a rule, active = well fitted inhibition curve with a large enough effect; inconclusive = small, poorly fitted or top-dose-only effect; inactive = flat fitted curve, though single readings scatter.
# Columns and labels:
# Assay in all cases: qHTS profiling for inhibitors of Plasmodium falciparum proliferation (AID 504749); note: nearly all actives have a fitted effect of over 60% in size
# Conditions in all cases: P. falciparum in erythrocytes, SYBR Green DNA, 72 h; series mostly up to 28.7 µM
# [1] = tested on: CP335
# How it was run: (§1)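 Three-day growth assay of blood-stage parasites in erythrocytes (0.3% parasitemia, 2.5% hematocrit) at 37 C, 5% CO2, quantified by SYBR Green DNA staining after overnight detergent lysis.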
# [2] = tested on: DFO2036
# How it was run: as §1
# [3] = tested on: DIV14
# How it was run: as §1
# [4] = tested on: Dd2
# How it was run: as §1
# [5] = tested on: ECU
# How it was run: as §1
# [6] = tested on: FAB9
# How it was run: as §1
# [7] = tested on: HB3
# How it was run: as §1
# [8] = tested on: ICS
# How it was run: as §1
# [9] = tested on: JCK
# How it was run: as §1
# [10] = tested on: N140
# How it was run: as §1
# [11] = tested on: P93_24
# How it was run: as §1
# [12] = tested on: P94_40
# How it was run: as §1
# [13] = tested on: PAD
# How it was run: as §1
# [14] = tested on: PC15
# How it was run: as §1
# [15] = tested on: PC49
# How it was run: as §1
# [16] = tested on: CP329
# How it was run: as §1
# [17] = tested on: DIV17
# How it was run: as §1
# [18] = tested on: DIV30
# How it was run: as §1
# [19] = tested on: GB4
# How it was run: as §1
# [20] = tested on: PC26
# How it was run: as §1
# Potency is the fitted concentration of half-maximal effect.
Structure (SMILES),Potency [1],Potency [2],Potency [3],Potency [4],Potency [5],Potency [6],Potency [7],Potency [8],Potency [9],Potency [10],Potency [11],Potency [12],Potency [13],Potency [14],Potency [15],Potency [16],Potency [17],Potency [18],Potency [19],Potency [20]
C=CCN=C=S,inactive,inactive,inactive,inactive,inactive,inactive,inactive,inactive,inactive,inactive,inactive,inactive,inactive,inactive,inactive,,,,,
O=[N+]([O-])c1ccccc1,,inactive,inactive,inactive,inactive,inactive,inactive,inactive,inactive,inactive,inactive,inactive,inactive,inactive,inactive,inactive,inactive,inactive,inactive,inactive
c1ccc2cc(CC3=NCCN3)ccc2c1,inactive,inactive,,inactive,inactive,inactive,inactive,inactive,inactive,inactive,inactive,inactive,inactive,inactive,inactive,inactive,inactive,inactive,,inactive
CC(C)Nc1ccc(Nc2ccccc2)cc1,,5.01 µM (active),12 µM (active),10 µM (active),11.2 µM (active),10 µM (active),,7.08 µM (active),,7.94 µM (active),7.94 µM (active),8.91 µM (active),10 µM (active),,inactive,6.01 µM (active),13.5 µM (active),4.78 µM (active),5.36 µM (active),4.78 µM (active)
c1cc2c(c(NC3=NCCN3)c1)CCCC2,inactive,inactive,15.1 µM (active),inactive,inactive,inactive,inactive,,inactive,inactive,inactive,inactive,inactive,,,,,,,
CCCCCCCCCC(=O)O[C@H]1CC[C@H]2[C@@H]3CCC4=CC(=O)CC[C@]4(C)[C@H]3CC[C@]12C,,inactive,inactive,inactive,inactive,inactive,inactive,,inactive,inactive,inactive,inactive,inactive,inactive,inactive,inactive,inactive,inactive,inactive,inactive
O=c1c2ccccc2[se]n1-c1ccccc1,,,,,,inactive,inactive,,inactive,,,,,,inactive,inactive,,inactive,,
F/C(COc1ccc2c(c1)[nH]c1ccccc12)=C1/CN2CCC1CC2,,11.2 µM (active),4.26 µM (active),5.62 µM (active),,inactive,,3.55 µM (active),,10 µM (active),6.31 µM (active),,8.91 µM (active),,2.82 µM (active),,6.75 µM (active),10.7 µM (active),,
ClC1C(Cl)C(Cl)C(Cl)C(Cl)C1Cl (stereo unspecified),inactive,inactive,,inactive,inactive,inactive,inactive,inactive,inactive,inactive,inactive,inactive,inactive,inactive,inactive,inactive,inactive,inactive,inactive,inactive
CNC(=O)Oc1ccccc1C(=O)Nc1ccccc1,inactive,inactive,,,11.2 µM (active),inactive,inactive,12.6 µM (active),,,,,,inactive,,inactive,,,15.1 µM (active),
O=C1CC[C@@]2(O)C3Cc4ccc(O)c5c4C2(CCN3CC2CC2)[C@H]1O5 (stereo partly specified),,inactive,inactive,inactive,inactive,inactive,inactive,inactive,inactive,inactive,inactive,inactive,inactive,inactive,inactive,inactive,inactive,inactive,inactive,inactive
OC(c1ccccc1)(c1ccccc1)C1CN2CCC1CC2 (stereo unspecified),,inactive,,,,inactive,inactive,,inactive,inactive,inactive,inactive,,,1 µM (active),inactive,3.79 µM (active),,,
CCC(=O)O[C@@](Cc1ccccc1)(c1ccccc1)[C@@H](C)CN(C)C,inactive,inactive,,,inactive,inactive,inactive,,inactive,,,inactive,inactive,,,inactive,,,,
CCNC(C)Cc1cccc(C(F)(F)F)c1 (stereo unspecified),,inactive,inactive,inactive,,inactive,inactive,inactive,inactive,inactive,inactive,inactive,inactive,inactive,inactive,inactive,inactive,inactive,,inactive
c1ccc(C2(N3CCCC3)CCCCC2)cc1,10.7 µM (active),10 µM (active),12 µM (active),12.6 µM (active),,,,,inactive,12.6 µM (active),5.62 µM (active),inactive,,,,,15.1 µM (active),,12 µM (active),13.5 µM (active)
O=C/C=C/c1ccccc1,,inactive,inactive,inactive,inactive,inactive,inactive,inactive,inactive,inactive,inactive,inactive,inactive,inactive,inactive,inactive,inactive,inactive,inactive,inactive
CCCN1CCCC2Cc3[nH]ncc3CC21 (stereo unspecified),,inactive,,inactive,inactive,inactive,inactive,inactive,inactive,inactive,inactive,inactive,inactive,inactive,inactive,,,,,
CCC1C(C)=NN=C(c2ccc(OC)c(OC)c2)c2cc(OC)c(OC)cc21 (stereo unspecified),inactive,inactive,,inactive,,inactive,inactive,8.91 µM (active),inactive,,,inactive,inactive,inactive,inactive,inactive,,inactive,inactive,
c1csc(C2(N3CCCCC3)CCCCC2)c1,inactive,inactive,,,inactive,inactive,inactive,inactive,inactive,inactive,inactive,inactive,inactive,inactive,inactive,inactive,inactive,inactive,inactive,inactive
CCOP(=O)(OCC)O/C(=C/Cl)c1ccc(Cl)cc1Cl,,inactive,,inactive,inactive,inactive,inactive,,inactive,inactive,,,inactive,inactive,inactive,inactive,,,,
CN1[C@@H]2CC[C@H]1CC(OC1c3ccccc3CCc3ccccc31)C2 (stereo partly specified),inactive,,1.81 µM (active),,3.55 µM (active),inactive,inactive,,inactive,,3.98 µM (active),,,inactive,inactive,inactive,1.81 µM (active),inactive,,
CC12NC(Cc3ccccc31)c1ccccc12 (stereo unspecified),,,,11.2 µM (active),inactive,inactive,inactive,,inactive,inactive,10 µM (active),,inactive,inactive,inactive,,,inactive,,inactive
[Cl-].[Cl-].[Hg+2],,11.2 µM (active),,12.6 µM (active),6.31 µM (active),7.08 µM (active),inactive,12.6 µM (active),,10 µM (active),,,7.08 µM (active),,,,,15.1 µM (active),4.78 µM (active),
Cc1sc2ccccc2c1CC1=NCCN1,inactive,inactive,,inactive,inactive,inactive,inactive,inactive,inactive,inactive,inactive,inactive,inactive,,inactive,inactive,,inactive,,inactive
CCC1(c2ccccc2)C(=O)NC(=O)N(C(=O)c2ccccc2)C1=O (stereo unspecified),inactive,inactive,inactive,inactive,inactive,inactive,inactive,inactive,inactive,inactive,inactive,inactive,inactive,inactive,inactive,inactive,,inactive,inactive,inactive
Oc1cc(Cl)c(Cl)cc1Cl,inactive,inactive,,inactive,inactive,inactive,inactive,,inactive,inactive,inactive,inactive,inactive,inactive,inactive,inactive,,inactive,,inactive
CCN(CC)C(=O)/C(Cl)=C(\C)OP(=O)(OC)OC,,inactive,,inactive,inactive,inactive,inactive,inactive,inactive,inactive,inactive,inactive,inactive,inactive,inactive,,,,,
C=CCC1(C(C)CCC)C(=O)N=C(S)NC1=O (stereo unspecified),inactive,inactive,,inactive,inactive,inactive,inactive,inactive,inactive,inactive,inactive,inactive,inactive,inactive,inactive,,,,,
